# A selection: hits, their analogues and other compounds. The true share with any hit is near 3.4%.
# ADAM17 inh: inhibitors of human ADAM17; inhibition, % at 6.95 µM; recombinant ADAM17, EDANS/DABCYL FRET peptide cleavage; 370,000 tested, 0.83% active;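 active means inhibition above the mean of compounds lying between control limits plus 3 SD, set per campaign, cut at about 8.5% in these data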;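 further: 0% = DMSO-only wells as the low control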
# Target sequence (P78536 215-824 limits assumed): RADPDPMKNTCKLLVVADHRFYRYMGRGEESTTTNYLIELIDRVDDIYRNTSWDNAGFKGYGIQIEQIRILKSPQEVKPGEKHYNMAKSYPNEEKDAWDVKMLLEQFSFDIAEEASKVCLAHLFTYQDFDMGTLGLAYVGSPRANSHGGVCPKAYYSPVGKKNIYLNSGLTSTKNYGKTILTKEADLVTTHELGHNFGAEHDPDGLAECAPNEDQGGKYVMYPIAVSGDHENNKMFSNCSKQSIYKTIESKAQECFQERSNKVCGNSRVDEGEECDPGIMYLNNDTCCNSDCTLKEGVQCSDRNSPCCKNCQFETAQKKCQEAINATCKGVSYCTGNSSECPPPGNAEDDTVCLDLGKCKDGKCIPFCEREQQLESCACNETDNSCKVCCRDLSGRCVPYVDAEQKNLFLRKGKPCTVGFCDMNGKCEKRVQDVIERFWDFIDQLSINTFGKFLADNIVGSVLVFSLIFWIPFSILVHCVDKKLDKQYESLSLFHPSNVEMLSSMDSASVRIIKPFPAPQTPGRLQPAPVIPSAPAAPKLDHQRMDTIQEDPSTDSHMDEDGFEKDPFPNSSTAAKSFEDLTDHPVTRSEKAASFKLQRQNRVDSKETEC
# PLC-beta3 inh: PLC-beta3 (human) inhibition, primary screen; Q01970; inhibition, % at 12.2 µM; 370,000 tested, 0.18% active; Purified PLC-beta3, fluorogenic substrate, fluorescence; in the data active means inhibition above about 11%;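 further: 0% = median of compound wells on plate and 100% = full blocker control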
# KLK7 zymogen act: proKLK7 (human) activation, primary screen. activation, % at 7 µM. AID 652039. 370,000 tested, 0.9% active. purified proKLK7, EDANS-DABCYL substrate fluorescence; 100% is mature enzyme control, 0% vehicle. P49862;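 active means activation above the mean of all tested compounds plus 3 SD, computed per campaign excluding outliers beyond control limits, cut at about 13% in these data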
# sPLA2-III inh: Blocks human group III sPLA2 activity. AID 743126. QFRET BODIPY PC-A2 liposome hydrolysis, fluorescence. inhibition, % at 12.2 µM. 370,000 tested, 0.56% active;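 active means inhibition above mean plus 3 SD of compounds lying within the high and low control bounds, cut at about 19% in these data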;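 further: 0% = median of test compound wells and 100% = no enzyme DMSO wells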
# ADAM10 inh: ADAM10 inhibition, QFRET primary screen | inhibition, % at 7 µM | 370,000 tested, 0.62% active | O14672 | recombinant ADAM10, EDANS/DABCYL FRET peptide cleavage, 3 h;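 active means inhibition above a per-campaign cutoff equal to the mean of compounds falling between control-based bounds plus 3 SD, cut at about 20% in these data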;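 further: 0% = DMSO wells while the 100% control is not disclosed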
# PLCg1 inh: inhibitors of human phospholipase C gamma1; P19174; purified PLC-gamma1, fluorogenic substrate, fluorescence; inhibition, % at 12.2 µM; 370,000 tested, 0.84% active; AID 720700; in the data active means inhibition above about 9.5%
# ADAM10 confirm: confirmation of inhibitors of human ADAM10; shares compounds with ADAM10 inh; ADAM10 QFRET peptide cleavage, EDANS fluorescence; inhibition, % at 6.95 µM; 2,100 tested, 1% active; AID 743208;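 active means inhibition above about 20% chosen separately for each screening run, limit read from the data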;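 further: 0% = DMSO wells and 100% = marimastat wells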
# ADAM17 counter: counter-screen for ADAM10 exosite inhibitors: inhibitors of human ADAM17 | shares compounds with ADAM10 inh | ADAM17 QFRET peptide cleavage, EDANS fluorescence | inhibition, % at 6.95 µM | 2,100 tested, 0.5% active;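 active means mean triplicate inhibition above the solvent-only control wells' mean plus 3 SD, cut at about 12% in these data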;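 further: 0% = DMSO wells and 100% = marimastat wells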
# ADAM10 ctr: inhibits human ADAM10 in ADAM17 exosite counter-screen. shares compounds with ADAM17 inh. recombinant ADAM10, EDANS/DABCYL FRET peptide cleavage, 3 h. inhibition, % at 6.95 µM. 2,900 tested, 47% active. AID 743256;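 active means mean inhibition over the triplicate runs exceeds the activity threshold set in the earlier primary screen, cut at about 20% in these data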;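 further: 0% = DMSO wells and 100% = marimastat wells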
# ADAM17 confirm: human ADAM17 inhibition, confirmation | shares compounds with ADAM17 inh | recombinant ADAM17, EDANS/DABCYL QFRET peptide cleavage | inhibition, % at 6.95 µM | 2,900 tested, 65% active | AID 743257;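 active means mean inhibition across replicates above the hit cutoff set in the primary screen, cut at about 8.5% in these data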;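 further: 0% = DMSO wells and 100% = marimastat wells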
# * = called active by the depositor; . = no result shown.
SMILES,ADAM17 inh,PLC-beta3 inh,KLK7 zymogen act,sPLA2-III inh,ADAM10 inh,PLCg1 inh,ADAM10 confirm,ADAM17 counter,others
COc1ccc(S[C@]2(C(=O)N3CCN(c4ncccn4)CC3)CC(=O)N(C(=O)Nc3ccc(C)c(Cl)c3)[C@@H]2c2ccc(OC)cc2)cc1,-1,0,0,-2,0,0,.,.,
COC(=O)[C@]12C[C@H](CC(=O)N3CCSCC3)C(=O)N(CCc3ccc(OC)c(OC)c3)C1=C[C@H](COCc1ccccc1)O[C@@H]2C,-4,-1,0,-3,-1,0,.,.,
C[C@@H]1CCCCO[C@@H](CN(C)C(=O)Nc2ccc3c(c2)OCO3)[C@@H](C)CN([C@H](C)CO)C(=O)c2cc(NC(=O)Nc3ccc(C(F)(F)F)cc3)ccc2O1,9.8*,-1,0,-28,21*,0,11,2,ADAM10 ctr=42*;ADAM17 confirm=22*
C[C@H](NC(=O)c1nc[nH]c1C(=O)NC(c1ccccc1)c1ccccc1)C(=O)OC(C)(C)C,14*,4,0,-7,24*,4,3,2,ADAM10 ctr=43*;ADAM17 confirm=24*
CCCn1c(C(CO)Nc2nc(-c3cccc(Br)c3)cs2)nc2ccccc21 (configuration not stated),9,1,-1,-32,22*,1,10,3,
COC(=O)c1cc2c(c3c4cc(OC)ccc4n(S(=O)(=O)c4ccc(OC)cc4)c13)C(=O)N(Cc1ccc(N(C)C)cc1)C2,-2,-13,-1,7,-1,-11,.,.,
Cc1cccc(C)c1NC(=O)[C@H]1CC(=O)O[C@@H]1c1ccccc1,-3,5,0,6,4,8,.,.,
C[C@H](CO)N1C[C@H](C)[C@@H](CN(C)C(=O)Nc2ccccc2)Oc2c(NC(=O)Nc3ccc(C(F)(F)F)cc3)cccc2C1=O,12*,4,0,-18,26*,3,2,0,ADAM10 ctr=37*;ADAM17 confirm=19*
O=S(=O)(c1ccc(NC(=S)NCCC(c2ccccc2)c2ccccc2)cc1)N1CCOCC1,15*,-1,0,-27,21*,0,11,4,ADAM10 ctr=31*;ADAM17 confirm=17*
C#CC[N+](C)(C)CCCCCCCC,-6,1,-1,7,7,-3,.,.,
COC(=O)c1cc(-c2ccc(F)c(Cl)c2)c(=O)n2c1CCC2,-6,-7,0,-1,-11,-2,.,.,
COc1ccc(N=C2SC(CC(=O)Nc3cccc(Cl)c3)C(=O)N2Cc2ccco2)cc1 (configuration not stated),14*,6,0,-26,21*,7,9,3,ADAM10 ctr=23*;ADAM17 confirm=16*
CNC(=O)[C@@H](NC(=O)[C@H](CC(C)C)[C@H](O)C(=O)NO)C(C)(C)C,99*,1,0,16,95*,1,100*,102*,ADAM10 ctr=106*;ADAM17 confirm=102*
NC(=O)[C@H]1CC2(CC(c3cccc(NC(=O)COc4ccc(Cl)cc4)c3)=NO2)CN1C(=O)C(c1ccccc1)c1ccccc1 (some centres not stated),12*,2,1,-44,31*,5,12,4,ADAM10 ctr=30*;ADAM17 confirm=15*
Cc1cccc(OCCNC(=O)c2ccc(Oc3ccc(C(F)(F)F)cc3[N+](=O)[O-])cc2)c1,0,1,0,-4,26*,0,7,2,
COc1ccc(C(C(=O)N(C)C2CCCC2)N(Cc2ccc(F)cc2)C(=O)c2sccc2Cl)cc1OC (configuration not stated),0,2,0,-2,2,-2,.,.,
C=C(C)COc1ccc(-c2n[nH]c(C)c2-c2ccc(OC)cc2)c(O)c1,13*,-1,1,-23,31*,2,13,4,ADAM10 ctr=34*;ADAM17 confirm=17*
Cc1nc2ccc(NC(=O)c3ccc(S(=O)(=O)N(C)c4ccccc4)cc3)cc2s1,16*,-22,1,-29,29*,-20,6,2,ADAM10 ctr=18;ADAM17 confirm=13*
O=C(NC(=S)N1CCN(C/C=C/c2ccccc2)CC1)c1ccco1,1,3,0,1,-1,-5,.,.,
COc1ccc(S(=O)(=O)n2nc(-c3ccc(Cl)cc3)cc2N)cc1OC,7,4,0,-18,-5,-1,.,.,
COc1ccccc1/C(C)=N/Oc1cc(N)cc([N+](=O)[O-])c1,15*,-11,0,-28,27*,3,4,2,ADAM10 ctr=14;ADAM17 confirm=9.8*
Oc1ccc(-c2nccc(-c3ccc(Br)cc3)n2)cc1,6,-9,0,-56,20*,1,6,2,
COc1ccc(/C=C/S(=O)(=O)NCCc2ccccc2)c(CNC(=O)OC(C)(C)C)c1,2,-4,0,-16,9,-4,.,.,
CCOc1cc(N2CCCC2)ccc1[N+](=O)[O-],9.3*,4,0,2,20*,7,1,0,ADAM10 ctr=17;ADAM17 confirm=7
COc1cc(C(O)c2nc(/C=C/c3ccccc3)cs2)ccc1F (configuration not stated),17*,1,0,-34,42*,-3,3,1,ADAM10 ctr=22*;ADAM17 confirm=11*
SMILES,ADAM17 inh,PLC-beta3 inh,KLK7 zymogen act,sPLA2-III inh,ADAM10 inh,PLCg1 inh,ADAM10 confirm,ADAM17 counter,others
COC(=O)C[C@@H]1CC[C@H]2[C@@H](COc3ccc(NC(=O)NC(C)C)cc3C(=O)N2C)O1,-3,1,0,10,-1,2,.,.,
C=CCC[C@@H](Cc1ccc(F)cc1)C(=O)OC[C@@H](NC(=O)[C@H](CC=C)CC(=O)N(CCO)Cc1ccccc1)c1ccccc1,11*,2,0,-30,27*,2,11,4,ADAM10 ctr=36*;ADAM17 confirm=20*
CC(C)NC(=O)CN1C(=O)c2ccccc2S1(=O)=O,0,3,1,1,0,-5,.,.,
O=C(CNc1cccc(S(=O)(=O)N2CCCCC2)c1)Nc1ccc(C(F)(F)F)cc1,10*,11,0,-23,28*,7,3,1,ADAM10 ctr=13;ADAM17 confirm=7
C[C@@H]1CC=C[C@H]2[C@H]1C(=O)N(Cc1ccccc1)[C@H]2c1ccc(-c2ccc(F)cc2)cc1F,-5,-4,1,-3,-8,0,.,.,
Cc1ccc(Cn2nnc3c2-c2ccccc2S(=O)(=O)N(C(C)(C)C)C3)cc1,-1,1,1,-10,1,-1,.,.,
CC(C)(C)OC(=O)CNC(=O)c1[nH]cnc1C(=O)NC(c1ccccc1)c1ccccc1,16*,7,-1,-14,27*,9,5,2,ADAM10 ctr=24*;ADAM17 confirm=14*
COc1ccc(-c2ccc(-c3noc(-c4cccc(OC)c4)n3)c(OC)n2)cc1,-4,-6,1,10,39*,2,73*,42*,

# Source: PubChem BioAssay
